These results are taken from PubChem BioAssay (NCI).

The panel holds about 83,000 compounds, 20% with a hit somewhere; the sample as a whole holds those more often.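 Negative percent growth values reflect cell death: -40 means 40% of the cells present at the start died, and -100 means all died.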 A number with no mark means an inactive call. Active and inactive are the calls of the source. The calls were made as follows: active = growth percent below 10; inactive = the rest.

Among the test systems are RPMI-8226 leukemia; OVCAR-8 ovarian; OVCAR-5 ovarian; OVCAR-4 ovarian; SK-OV-3 ovarian; IGROV1 ovarian; OVCAR-3 ovarian; HS 578T breast; NCI/ADR-RES ovarian; T-47D breast.
Common to all, as to experiment: NCI-60 one-dose screen, 48 h (100 = growth as untreated, 0 = no growth, -100 = all killed)
Settings in all cases: 10 µM unless noted

In the case of `C[C@H]1[C@H](C)CC[C@]2(C(=O)OCCCC[P+](c3ccccc3)(c3ccccc3)c3ccccc3)CC[C@]3(C)C(=CC[C@@H]4[C@@]5(C)CC[C@H](OC(=O)C(Cl)Cl)C(C)(C)[C@@H]5CC[C@]43C)[C@H]12`, the growth was -53.3% (active) in the experiment with RPMI-8226 leukemia; -36.8% (active) in the experiment on OVCAR-8 ovarian; -52.2% (active) in the experiment on OVCAR-5 ovarian; -12.1% (active) in the experiment on OVCAR-4 ovarian; -15.5% (active) with SK-OV-3 ovarian; -51.8% (active) with IGROV1 ovarian. Moreover, the growth was -88.8% (active) in the experiment with OVCAR-3 ovarian, -20.1% (active) in the experiment on HS 578T breast, 36.8% with NCI/ADR-RES ovarian and -23.8% (active) with T-47D breast.

For `Cc1ccc(C2CC(c3ccc(Nc4nc(NCCO)nc(NCCO)n4)cc3)=NN2c2ccc(Cl)cc2)cc1` (stereo not given), the growth in the experiment on RPMI-8226 leukemia was 47.5%; in the experiment with OVCAR-8 ovarian, 66%; in the experiment on OVCAR-5 ovarian, 99%; with OVCAR-4 ovarian, 63.9%; in the experiment with SK-OV-3 ovarian, 98.6%; in the experiment on IGROV1 ovarian, 82.6%. The growth with OVCAR-3 ovarian is 45.7%; in the experiment on HS 578T breast, 72.8%; in the experiment on NCI/ADR-RES ovarian, 80.4%; with T-47D breast, 53.1%.

For the compound `Sc1cccc2cccnc12`, the growth in the experiment on RPMI-8226 leukemia was 26.5%; with OVCAR-8 ovarian, 27.1%; with OVCAR-5 ovarian, 59.6%; in the experiment on OVCAR-4 ovarian, 36.3%; in the experiment with SK-OV-3 ovarian, 45.5%; in the experiment on IGROV1 ovarian, 36.9%. The growth in the experiment with OVCAR-3 ovarian was 17.9%; with HS 578T breast, 71.9%; in the experiment with NCI/ADR-RES ovarian, 24.8%; in the experiment on T-47D breast it was 40.5%.

In the case of `Nc1c(C(=O)Nc2cccc3ccccc23)sc2nc3c(cc12)COCC3`, the growth is 59.6% with RPMI-8226 leukemia; 57.9% in the experiment with OVCAR-8 ovarian; 87.9% with OVCAR-5 ovarian; 73.4% in the experiment on OVCAR-4 ovarian; 38.6% in the experiment with SK-OV-3 ovarian; 49.1% in the experiment on IGROV1 ovarian. For the same compound, the growth in the experiment with OVCAR-3 ovarian was 19.8%; in the experiment with HS 578T breast it was 35.8%; with NCI/ADR-RES ovarian, 26.8%; in the experiment with T-47D breast, 57.1%.

For the compound `N#CCNc1ccc(C(=O)O)cc1`, the growth is 102% in the experiment with RPMI-8226 leukemia; 102% in the experiment with OVCAR-8 ovarian; 120% with OVCAR-5 ovarian; 117% in the experiment with OVCAR-4 ovarian; 105% in the experiment with SK-OV-3 ovarian; 103% in the experiment with IGROV1 ovarian. Further, the growth with OVCAR-3 ovarian was 110%; in the experiment on HS 578T breast, 105%; with NCI/ADR-RES ovarian, 105%; in the experiment on T-47D breast it was 99.2%.

On to `CC(=O)Nc1nc2c(c(N)c1C#N)C(c1cccc(Cl)c1)C1=C(CCCC1=O)N2c1sc2c(c1C#N)CCCC2` (stereo not given), for which the growth in the experiment on RPMI-8226 leukemia was 22%; with OVCAR-8 ovarian, 37%; with OVCAR-5 ovarian, 87.1%; in the experiment with OVCAR-4 ovarian, 57.5%; with SK-OV-3 ovarian it was 54.7%; in the experiment with IGROV1 ovarian, 59.4%. Also, the growth is 56.1% with OVCAR-3 ovarian, 73.7% in the experiment with HS 578T breast, 46.7% with NCI/ADR-RES ovarian and 36.7% with T-47D breast.

As for `NS(=O)(=O)c1ccc(-n2ncc(NC(=O)Nc3ccc(S(=O)(=O)Nc4nccs4)cc3)c2-c2ccccc2)cc1`, the growth is 103% with RPMI-8226 leukemia; 102% with OVCAR-8 ovarian; 99% with OVCAR-5 ovarian; 101% in the experiment with OVCAR-4 ovarian; 99.5% in the experiment with SK-OV-3 ovarian; 105% with IGROV1 ovarian. Besides, the growth in the experiment on OVCAR-3 ovarian is 111%; in the experiment on HS 578T breast, 102%; in the experiment with NCI/ADR-RES ovarian, 105%; in the experiment with T-47D breast it was 94.2%.

Turning to `C=C1C(=O)O[C@H]2[C@H]1CC/C(COC(=O)c1c[nH]c3ccccc13)=C\CC[C@@]1(C)O[C@@H]21`, the growth is -27.4% (active) with RPMI-8226 leukemia; 5% (active) in the experiment with OVCAR-8 ovarian; -25.3% (active) in the experiment with OVCAR-5 ovarian; -90.6% (active) with OVCAR-4 ovarian; 68.9% in the experiment on SK-OV-3 ovarian; -56.2% (active) with IGROV1 ovarian. Also, the growth in the experiment with OVCAR-3 ovarian is -94.2% (active); in the experiment with HS 578T breast it was 3.21% (active); with NCI/ADR-RES ovarian, -4.86% (active); in the experiment with T-47D breast, -49.2% (active).

As for `CCOC(=O)NCCc1nc2c([nH]1)c(=O)n(C)c(=O)n2C`, the growth in the experiment with RPMI-8226 leukemia is 106%; in the experiment with OVCAR-8 ovarian, 107%; with OVCAR-5 ovarian, 90.3%; in the experiment with OVCAR-4 ovarian, 107%; with SK-OV-3 ovarian, 122%; in the experiment with IGROV1 ovarian, 97.1%. Moreover, the growth was 113% in the experiment on OVCAR-3 ovarian, 104% with HS 578T breast, 99.8% in the experiment with NCI/ADR-RES ovarian and 102% with T-47D breast.

`CCC1=C[C@H]2CN(CCc3c([nH]c4ccccc34)[C@@](C(=O)OC)(c3cc4c(cc3OC)N(C)[C@H]3[C@@](O)(C(=O)OC)[C@H](OC(C)=O)[C@]5(CC)[C@@H]6C[C@@H]6CN6CC[C@]43[C@@H]65)C2)C1`: the growth is -25.3% (active) in the experiment on RPMI-8226 leukemia; 8.29% (active) with OVCAR-8 ovarian; 42% in the experiment on OVCAR-5 ovarian; 37.6% with OVCAR-4 ovarian; 17.9% in the experiment with SK-OV-3 ovarian; 21.6% with IGROV1 ovarian. In addition, the growth was 0.761% (active) with OVCAR-3 ovarian, 10.8% with HS 578T breast, 28% in the experiment with NCI/ADR-RES ovarian and 70% with T-47D breast.

Regarding `Oc1ccc(CNNc2ccnc3c(O)cccc23)c2cccnc12`, the growth is 22.2% in the experiment on RPMI-8226 leukemia; 20.8% in the experiment on OVCAR-8 ovarian; 59.1% with OVCAR-5 ovarian; 34.4% in the experiment on OVCAR-4 ovarian; 27.6% with SK-OV-3 ovarian; 35.1% in the experiment on IGROV1 ovarian. In addition, the growth in the experiment on OVCAR-3 ovarian was 37.8%; with HS 578T breast it was 47.7%; with NCI/ADR-RES ovarian, 6.61% (active); with T-47D breast it was 29.6%.

`CCCCC1=c2c([nH]c3ccc(OC)cc23)=NC2C=CC=NC12` (stereo not given): the growth was 56.8% in the experiment on RPMI-8226 leukemia; 101% in the experiment with OVCAR-8 ovarian; 106% in the experiment with OVCAR-5 ovarian; 80.3% in the experiment on OVCAR-4 ovarian; 113% in the experiment on SK-OV-3 ovarian; 69.9% in the experiment on IGROV1 ovarian. Further, the growth in the experiment on OVCAR-3 ovarian was 114%; with HS 578T breast, 92.3%; with NCI/ADR-RES ovarian it was 96.6%; in the experiment on T-47D breast, 38.8%.

Consider `CC(/C=C/c1ccccc1)=N/NC(=O)c1ccncc1`, for which the growth in the experiment on RPMI-8226 leukemia is 99.9%; in the experiment on OVCAR-8 ovarian it was 101%; in the experiment on OVCAR-5 ovarian, 114%; in the experiment with OVCAR-4 ovarian, 105%; with SK-OV-3 ovarian, 105%; in the experiment with IGROV1 ovarian, 103%. The growth was 109% with OVCAR-3 ovarian, 99.6% in the experiment with HS 578T breast, 107% in the experiment with NCI/ADR-RES ovarian and 99% in the experiment on T-47D breast.
